In PMC7862700, “An all-to-all approach to the identification of sequence-specific readers for epigenetic DNA modifications on cytosine” one finds binding signal data, which are given here for one sequence.

Holding throughout (experiment): DAPPL (digital affinity profiling via proximity ligation, sequencing); 10 mM Tris-HCl pH 7.5, 50 mM NaCl, 1 mM DTT, 4% glycerol, room temperature, 30 min; GST-TFs on glutathione beads, 16-mer random dsDNA library, 0.1% formaldehyde crosslink after washing; high values mean tight binding
Common to all, as to conditions: protein: recombinant; tags: N-terminal GST; dsDNA, one strand shown

Experiment [1] addresses T1, FLI1 (Homo sapiens, UniProt Q01543 1-452).
T1 sequence: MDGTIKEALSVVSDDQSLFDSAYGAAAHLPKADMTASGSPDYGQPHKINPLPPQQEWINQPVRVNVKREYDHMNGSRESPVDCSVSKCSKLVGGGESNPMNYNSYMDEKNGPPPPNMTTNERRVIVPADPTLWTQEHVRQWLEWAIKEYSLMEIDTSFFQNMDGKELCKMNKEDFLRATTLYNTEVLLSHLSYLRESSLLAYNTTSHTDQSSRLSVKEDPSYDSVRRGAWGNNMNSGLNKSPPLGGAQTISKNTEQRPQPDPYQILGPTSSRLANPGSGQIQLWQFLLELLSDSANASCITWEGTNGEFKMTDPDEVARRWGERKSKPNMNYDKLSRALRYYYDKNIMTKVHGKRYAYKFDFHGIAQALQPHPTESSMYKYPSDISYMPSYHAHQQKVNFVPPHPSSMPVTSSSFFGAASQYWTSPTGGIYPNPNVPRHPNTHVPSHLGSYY
An outline of the steps:
(§1)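 GST fusions of human transcription factors were expressed in yeast and captured with glutathione beads. Once given DNA barcodes and pooled alongside a tag-only sample, they were incubated for 30 min at room temperature with 200 nmole of a random double-stranded 16-mer DNA library in Tris/NaCl/DTT/glycerol buffer, then washed, crosslinked (0.1% formaldehyde), proximity-ligated, PCR-amplified and sequenced on an Illumina NextSeq500. The binding signal of each hexamer is its read frequency for a factor divided by its frequency for the tag-only sample.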

The target of experiment [2] is T2, ELK1 (Homo sapiens, UniProt P19419 1-428).
T2 sequence: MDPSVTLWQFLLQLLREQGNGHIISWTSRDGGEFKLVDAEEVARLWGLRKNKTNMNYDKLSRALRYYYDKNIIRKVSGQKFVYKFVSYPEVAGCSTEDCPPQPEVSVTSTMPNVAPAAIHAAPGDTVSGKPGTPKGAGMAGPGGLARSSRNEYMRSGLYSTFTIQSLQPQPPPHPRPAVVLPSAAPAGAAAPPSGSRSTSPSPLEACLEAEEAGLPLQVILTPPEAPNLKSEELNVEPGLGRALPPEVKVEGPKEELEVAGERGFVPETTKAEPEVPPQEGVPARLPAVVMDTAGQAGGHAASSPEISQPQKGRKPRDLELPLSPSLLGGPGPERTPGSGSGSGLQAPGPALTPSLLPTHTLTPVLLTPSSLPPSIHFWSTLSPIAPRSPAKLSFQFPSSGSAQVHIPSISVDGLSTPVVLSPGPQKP
An outline of the steps: as §1

Experiment [3] addresses T3, GABPA (Homo sapiens, UniProt Q06546 1-454).
T3 sequence: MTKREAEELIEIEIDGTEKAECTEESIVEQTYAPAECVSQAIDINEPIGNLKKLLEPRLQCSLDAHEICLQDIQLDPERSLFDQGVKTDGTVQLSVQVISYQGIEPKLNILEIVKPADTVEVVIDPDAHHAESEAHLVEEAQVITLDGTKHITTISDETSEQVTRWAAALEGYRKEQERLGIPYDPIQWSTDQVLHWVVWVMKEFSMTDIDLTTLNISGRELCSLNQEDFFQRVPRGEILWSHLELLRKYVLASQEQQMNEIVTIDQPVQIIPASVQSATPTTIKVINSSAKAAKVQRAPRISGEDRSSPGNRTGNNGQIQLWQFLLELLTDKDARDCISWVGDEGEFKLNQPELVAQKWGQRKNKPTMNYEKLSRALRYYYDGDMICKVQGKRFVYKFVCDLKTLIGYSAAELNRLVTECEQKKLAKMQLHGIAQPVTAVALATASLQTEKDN
An outline of the steps: as §1

Experiment [4] has as its target T4, ERG (Homo sapiens, UniProt P11308 1-479).
T4 sequence: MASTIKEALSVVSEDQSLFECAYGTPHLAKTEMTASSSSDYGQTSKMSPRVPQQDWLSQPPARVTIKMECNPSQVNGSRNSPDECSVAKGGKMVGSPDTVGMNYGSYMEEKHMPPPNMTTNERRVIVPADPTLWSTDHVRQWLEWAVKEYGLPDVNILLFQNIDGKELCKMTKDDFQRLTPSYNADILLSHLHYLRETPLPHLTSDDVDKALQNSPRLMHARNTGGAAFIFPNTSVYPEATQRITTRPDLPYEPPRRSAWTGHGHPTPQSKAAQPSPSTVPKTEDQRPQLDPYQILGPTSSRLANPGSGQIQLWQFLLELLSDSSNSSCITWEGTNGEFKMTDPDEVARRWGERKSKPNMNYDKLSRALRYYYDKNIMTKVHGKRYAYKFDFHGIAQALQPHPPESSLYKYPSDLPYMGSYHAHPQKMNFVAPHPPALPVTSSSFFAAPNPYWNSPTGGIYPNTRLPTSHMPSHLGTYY
In a few lines: as §1

The target in experiment [5] is ELF1 (Homo sapiens, UniProt P32519 1-619). An outline of the steps:
as §1

Experiment [6] addresses T5, EHF (Homo sapiens, UniProt Q9NZC4 1-300).
T5 sequence: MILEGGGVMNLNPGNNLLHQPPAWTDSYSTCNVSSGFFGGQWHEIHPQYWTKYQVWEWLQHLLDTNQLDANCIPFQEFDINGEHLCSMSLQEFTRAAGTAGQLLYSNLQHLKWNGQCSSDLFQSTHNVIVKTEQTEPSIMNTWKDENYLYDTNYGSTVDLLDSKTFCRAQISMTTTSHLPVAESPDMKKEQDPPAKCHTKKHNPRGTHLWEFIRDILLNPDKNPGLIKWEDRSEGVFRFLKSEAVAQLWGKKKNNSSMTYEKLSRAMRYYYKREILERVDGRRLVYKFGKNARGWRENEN
An outline of the steps: as §1

Experiment [7] concerns the target SPI1 (Homo sapiens, UniProt P17947 1-270). An outline of the steps:
as §1

Experiment [8] deals with SPIB (Homo sapiens, UniProt Q01892 1-262). An outline of the steps: as §1
Sequence of SPIB (Q01892 whole entry): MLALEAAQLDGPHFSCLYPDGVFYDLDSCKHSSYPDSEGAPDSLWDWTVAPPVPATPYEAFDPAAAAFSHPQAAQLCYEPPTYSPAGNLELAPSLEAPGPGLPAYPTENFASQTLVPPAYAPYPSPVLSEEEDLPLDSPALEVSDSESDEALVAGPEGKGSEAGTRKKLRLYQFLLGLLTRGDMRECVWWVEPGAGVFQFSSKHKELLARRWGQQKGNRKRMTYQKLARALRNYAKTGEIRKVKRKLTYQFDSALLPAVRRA
In experiment [9] the target is T6, ELK3 (Homo sapiens, UniProt P41970 1-407).
T6 sequence: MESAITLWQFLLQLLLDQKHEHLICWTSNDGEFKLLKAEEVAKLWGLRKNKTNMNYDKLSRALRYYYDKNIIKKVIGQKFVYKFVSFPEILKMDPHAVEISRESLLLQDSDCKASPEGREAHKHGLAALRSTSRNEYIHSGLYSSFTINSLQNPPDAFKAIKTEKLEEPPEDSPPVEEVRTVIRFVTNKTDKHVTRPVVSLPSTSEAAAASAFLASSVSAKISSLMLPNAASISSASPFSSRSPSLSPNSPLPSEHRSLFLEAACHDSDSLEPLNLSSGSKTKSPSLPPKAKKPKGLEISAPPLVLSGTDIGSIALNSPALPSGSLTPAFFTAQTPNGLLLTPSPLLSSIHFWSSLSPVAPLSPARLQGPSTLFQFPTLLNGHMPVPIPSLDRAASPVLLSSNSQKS
In a few lines: as §1

Experiment [10] addresses T7, FEV (Homo sapiens, UniProt Q99581 1-238).
T7 sequence: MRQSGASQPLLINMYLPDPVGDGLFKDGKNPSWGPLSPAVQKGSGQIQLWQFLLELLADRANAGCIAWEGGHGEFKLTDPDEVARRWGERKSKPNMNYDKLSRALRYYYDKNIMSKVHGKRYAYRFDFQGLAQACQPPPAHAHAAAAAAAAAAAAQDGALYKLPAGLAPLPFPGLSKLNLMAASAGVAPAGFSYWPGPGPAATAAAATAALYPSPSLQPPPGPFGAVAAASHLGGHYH
In a few lines:
as §1

For experiment [11], the target named is ETV5 (Homo sapiens, UniProt P41161 1-510). In a few lines: as §1
Sequence of ETV5 (P41161 whole entry): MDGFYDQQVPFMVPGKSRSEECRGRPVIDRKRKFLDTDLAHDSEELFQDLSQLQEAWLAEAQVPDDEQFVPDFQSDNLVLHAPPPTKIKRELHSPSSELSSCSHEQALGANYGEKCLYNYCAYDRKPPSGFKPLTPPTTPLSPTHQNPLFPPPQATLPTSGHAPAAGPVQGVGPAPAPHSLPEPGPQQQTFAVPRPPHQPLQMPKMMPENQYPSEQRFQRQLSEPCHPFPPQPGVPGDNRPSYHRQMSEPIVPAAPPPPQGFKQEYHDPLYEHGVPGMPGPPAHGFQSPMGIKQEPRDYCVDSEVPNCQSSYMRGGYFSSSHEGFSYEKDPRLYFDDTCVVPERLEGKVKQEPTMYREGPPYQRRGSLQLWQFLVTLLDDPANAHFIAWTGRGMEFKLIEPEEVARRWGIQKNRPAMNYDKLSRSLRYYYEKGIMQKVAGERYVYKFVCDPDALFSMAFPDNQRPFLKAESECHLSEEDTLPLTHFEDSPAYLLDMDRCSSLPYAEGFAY
For experiment [12], the target named is T8, SPIC (Homo sapiens, UniProt Q8N5J4 1-248).
T8 sequence: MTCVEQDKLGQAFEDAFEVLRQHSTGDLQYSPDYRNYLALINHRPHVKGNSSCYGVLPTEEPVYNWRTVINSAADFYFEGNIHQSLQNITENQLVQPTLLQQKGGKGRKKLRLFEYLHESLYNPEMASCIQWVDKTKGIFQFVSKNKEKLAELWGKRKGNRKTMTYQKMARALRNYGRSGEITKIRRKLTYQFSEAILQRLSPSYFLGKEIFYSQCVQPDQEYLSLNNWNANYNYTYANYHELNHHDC
An outline of the steps:
as §1

The target in experiment [13] is ELF4 (Homo sapiens, UniProt Q99607 1-663). In a few lines:
as §1

Experiment [14] deals with T9, ELK4 (Homo sapiens, UniProt P28324-2 1-405).
T9 sequence: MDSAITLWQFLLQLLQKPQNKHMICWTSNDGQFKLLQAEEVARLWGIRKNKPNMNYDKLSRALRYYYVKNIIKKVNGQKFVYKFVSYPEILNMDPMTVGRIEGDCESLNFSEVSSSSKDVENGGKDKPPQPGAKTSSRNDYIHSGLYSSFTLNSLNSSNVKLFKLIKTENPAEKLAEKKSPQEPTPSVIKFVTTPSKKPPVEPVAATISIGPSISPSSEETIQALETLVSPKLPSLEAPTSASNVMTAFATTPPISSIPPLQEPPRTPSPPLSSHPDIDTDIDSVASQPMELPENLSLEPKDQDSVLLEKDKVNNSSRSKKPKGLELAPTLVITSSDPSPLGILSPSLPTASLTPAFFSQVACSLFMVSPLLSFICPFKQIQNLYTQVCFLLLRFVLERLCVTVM
An outline of the steps: as §1

Experiment [15] has as its target T10, ETV2 (Homo sapiens, UniProt O00321 1-342).
T10 sequence: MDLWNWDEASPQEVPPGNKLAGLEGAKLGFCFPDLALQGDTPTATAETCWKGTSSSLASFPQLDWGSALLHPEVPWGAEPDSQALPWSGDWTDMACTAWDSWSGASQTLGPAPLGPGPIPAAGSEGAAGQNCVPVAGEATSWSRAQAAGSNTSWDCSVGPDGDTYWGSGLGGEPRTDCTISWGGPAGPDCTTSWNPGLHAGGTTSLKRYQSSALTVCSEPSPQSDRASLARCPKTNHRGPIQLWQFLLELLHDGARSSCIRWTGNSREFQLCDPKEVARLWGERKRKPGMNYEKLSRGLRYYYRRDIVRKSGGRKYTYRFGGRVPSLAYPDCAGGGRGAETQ
In a few lines: as §1

Experiment [16] concerns the target T11, ELF3 (Homo sapiens, UniProt P78545 1-371).
T11 sequence: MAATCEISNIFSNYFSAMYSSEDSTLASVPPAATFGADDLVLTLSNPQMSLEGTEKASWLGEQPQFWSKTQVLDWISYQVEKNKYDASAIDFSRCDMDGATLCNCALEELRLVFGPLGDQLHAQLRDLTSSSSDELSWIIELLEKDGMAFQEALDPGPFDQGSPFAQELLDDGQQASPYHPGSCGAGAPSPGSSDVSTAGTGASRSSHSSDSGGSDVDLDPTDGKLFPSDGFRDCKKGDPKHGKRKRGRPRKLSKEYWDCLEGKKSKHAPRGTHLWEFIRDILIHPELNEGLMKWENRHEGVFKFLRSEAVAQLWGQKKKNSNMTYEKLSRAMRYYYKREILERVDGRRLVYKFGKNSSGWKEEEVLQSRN
In a few lines: as §1

Experiment [17] deals with ETV1 (Homo sapiens, UniProt P50549 1-477). In a few lines:
as §1

Sequence of ETV1 (P50549 whole entry): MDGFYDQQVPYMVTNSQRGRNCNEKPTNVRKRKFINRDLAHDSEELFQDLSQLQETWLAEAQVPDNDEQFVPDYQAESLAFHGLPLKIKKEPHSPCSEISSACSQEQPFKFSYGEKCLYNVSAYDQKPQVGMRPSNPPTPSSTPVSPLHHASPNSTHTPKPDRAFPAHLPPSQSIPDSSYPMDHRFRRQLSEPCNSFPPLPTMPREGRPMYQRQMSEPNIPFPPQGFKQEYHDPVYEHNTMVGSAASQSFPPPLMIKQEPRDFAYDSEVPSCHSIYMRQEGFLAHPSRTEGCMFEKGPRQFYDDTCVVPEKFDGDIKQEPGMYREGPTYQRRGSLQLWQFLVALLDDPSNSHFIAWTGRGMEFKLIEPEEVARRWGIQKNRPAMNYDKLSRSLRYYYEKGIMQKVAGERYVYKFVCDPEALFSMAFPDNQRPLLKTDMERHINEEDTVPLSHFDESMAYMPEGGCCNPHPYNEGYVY
Sequence of ELF4 (Q99607 whole entry): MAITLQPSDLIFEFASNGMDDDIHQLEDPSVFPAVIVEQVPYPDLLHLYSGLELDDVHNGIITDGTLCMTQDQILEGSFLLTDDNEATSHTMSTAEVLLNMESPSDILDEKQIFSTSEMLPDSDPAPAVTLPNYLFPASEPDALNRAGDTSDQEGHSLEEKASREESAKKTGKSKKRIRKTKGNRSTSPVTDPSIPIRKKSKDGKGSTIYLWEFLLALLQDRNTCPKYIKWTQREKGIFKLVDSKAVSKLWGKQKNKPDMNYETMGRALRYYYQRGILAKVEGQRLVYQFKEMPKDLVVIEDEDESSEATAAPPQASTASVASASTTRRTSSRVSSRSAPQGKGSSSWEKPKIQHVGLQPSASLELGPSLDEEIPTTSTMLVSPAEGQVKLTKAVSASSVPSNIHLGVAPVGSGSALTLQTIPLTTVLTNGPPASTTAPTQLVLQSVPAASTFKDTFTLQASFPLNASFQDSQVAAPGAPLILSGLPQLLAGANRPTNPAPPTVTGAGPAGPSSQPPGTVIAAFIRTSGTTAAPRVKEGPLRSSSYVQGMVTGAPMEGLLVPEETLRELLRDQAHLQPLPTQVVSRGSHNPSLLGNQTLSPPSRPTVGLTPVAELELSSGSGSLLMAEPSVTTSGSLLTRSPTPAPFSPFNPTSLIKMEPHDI
Sequence of ELF1 (P32519 whole entry): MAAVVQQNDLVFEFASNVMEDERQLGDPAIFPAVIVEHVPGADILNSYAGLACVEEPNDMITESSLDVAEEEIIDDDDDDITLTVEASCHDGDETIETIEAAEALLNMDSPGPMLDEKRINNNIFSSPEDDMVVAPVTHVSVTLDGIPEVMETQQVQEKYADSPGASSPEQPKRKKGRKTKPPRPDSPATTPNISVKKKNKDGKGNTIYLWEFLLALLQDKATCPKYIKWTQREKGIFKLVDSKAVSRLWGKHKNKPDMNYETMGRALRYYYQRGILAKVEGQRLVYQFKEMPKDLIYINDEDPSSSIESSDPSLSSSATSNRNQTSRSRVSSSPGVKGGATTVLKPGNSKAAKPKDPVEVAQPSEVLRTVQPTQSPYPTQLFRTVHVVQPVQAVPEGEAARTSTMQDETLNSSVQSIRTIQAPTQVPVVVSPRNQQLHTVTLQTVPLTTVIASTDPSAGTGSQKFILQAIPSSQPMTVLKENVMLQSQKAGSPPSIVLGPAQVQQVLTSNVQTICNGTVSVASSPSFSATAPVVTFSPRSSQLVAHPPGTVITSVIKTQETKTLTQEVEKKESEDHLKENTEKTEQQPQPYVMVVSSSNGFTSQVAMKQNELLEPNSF

For the sequence AGTGGC, the binding signal in experiment [1] is 1.31 fold enrichment (6-mer frequency, TF over GST control); in experiment [2] it was 1.19 fold enrichment (6-mer frequency, TF over GST control); in [3], 1.2 fold enrichment (6-mer frequency, TF over GST control); in [4] it was 1.28 fold enrichment (6-mer frequency, TF over GST control); in experiment [5], 1.23 fold enrichment (6-mer frequency, TF over GST control); in experiment [6], 1.4 fold enrichment (6-mer frequency, TF over GST control). Also, the binding signal in experiment [7] was 1.75 fold enrichment (6-mer frequency, TF over GST control); in experiment [8] it was 1.3 fold enrichment (6-mer frequency, TF over GST control); in experiment [9] it was 1.31 fold enrichment (6-mer frequency, TF over GST control); in [10] it was 1.43 fold enrichment (6-mer frequency, TF over GST control); in [11] it was 1.24 fold enrichment (6-mer frequency, TF over GST control); in [12] it was 1.16 fold enrichment (6-mer frequency, TF over GST control). The binding signal is 1.19 fold enrichment (6-mer frequency, TF over GST control) in [13]; 1.24 fold enrichment (6-mer frequency, TF over GST control) in [14]; 1.18 fold enrichment (6-mer frequency, TF over GST control) in experiment [15]; 1.36 fold enrichment (6-mer frequency, TF over GST control) in experiment [16]; 1.16 fold enrichment (6-mer frequency, TF over GST control) in experiment [17].
